Data reported in PubChem BioAssay (EPA / NIEHS).
Where “and” joins values, the source holds several entries; their conditions need not be identical. Identical values can stand only once. Where a structure was tested more than once in an assay, its records may differ in their call. Calls of active or inactive are those of the source. How the source made its calls: active means hit-call score of the fitted dose curve at least 0.9, where 1 is the maximum; inactive means score below 0.9.

How the values were obtained:
[1] = read-out: Human Leukocyte Antigen - DR isotype (HLADR), HLA-DRA (gene 3122); experiment: BSK_3C_HLADR: BioMAP Diversity Plus: 3C Assay for Human Leukocyte Antigen - DR isotype (HLADR) Biomarker Activity (AID 2283019); conditions: primary human endothelial cells (HUVEC); actives raise or lower the signal
In short: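 HUVEC, 3C stimulation, 24 h post-dose; HLA-DR by ELISA; bidirectional curve fit vs DMSO baseline; gain or loss of signal scored.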

[2] = read-out: Interleukin-8 (IL8), CXCL8 (gene 3576); experiment: BSK_CASM3C_IL8: BioMAP Diversity Plus: CASM3C Assay for Interleukin-8 (IL8) Biomarker Activity (AID 2283042); conditions: primary human coronary artery smooth muscle cells; actives raise or lower the signal;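 further: IL-8 protein level quantified by ELISA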
[3] = read-out: Human Leukocyte Antigen - DR isotype (HLADR), HLA-DRA (gene 3122); experiment: BSK_CASM3C_HLADR: BioMAP Diversity Plus: CASM3C Assay for Human Leukocyte Antigen - DR isotype (HLADR) Biomarker Activity (AID 2283043); conditions: primary human coronary artery smooth muscle cells; actives raise or lower the signal;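 further: cell-surface HLA-DR protein level quantified by ELISA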
[4] = read-out: Monokine induced gamma interferon (MIG), CXCL9 (gene 4283); experiment: BSK_CASM3C_MIG: BioMAP Diversity Plus: CASM3C Assay for Monokine induced gamma interferon (MIG) Biomarker Activity (AID 2283048); conditions: primary human coronary artery smooth muscle cells; actives raise or lower the signal;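 further: MIG protein level measured by ELISA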
[5] = read-out: Urokinase-type plasminogen activator receptor (uPAR), PLAUR (gene 5329); experiment: BSK_CASM3C_uPAR: BioMAP Diversity Plus: CASM3C Assay for Urokinase-type plasminogen activator receptor (uPAR) Biomarker Activity (AID 2283054); conditions: primary human coronary artery smooth muscle cells; actives raise or lower the signal;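 further: cell-surface uPAR protein level quantified by ELISA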
[6] = read-out: Intercellular Adhesion Molecule 1 (ICAM1), ICAM1 (gene 3383); experiment: BSK_KF3CT_ICAM1: BioMAP Diversity Plus: KF3CT Assay for Intercellular Adhesion Molecule 1 (ICAM1) Biomarker Activity (AID 2283067); conditions: primary human keratinocytes with fibroblasts; actives raise or lower the signal
In short: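 ELISA readout of ICAM-1; KF3CT human skin co-culture (keratinocytes + foreskin fibroblasts), 24 h post-dose; gain/loss fit vs DMSO baseline.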

CD40, CD40 (gene 958) = experiment: BSK_SAg_CD40: BioMAP Diversity Plus: SAg Assay for CD40 Biomarker Activity (AID 2283088); conditions: primary human HUVEC with PBMC; actives raise or lower the signal
In short: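 HUVEC/PBMC co-culture, 24 h post-dose; CD40 by ELISA, fluorescence intensity; bidirectional fit vs DMSO negative control.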

CD69, CD69 (gene 969) = experiment: BSK_SAg_CD69: BioMAP Diversity Plus: SAg Assay for CD69 Biomarker Activity (AID 2283089); conditions: primary human HUVEC with PBMC; actives raise or lower the signal;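 on AC50: cell surface CD69 protein quantified by ELISA with fluorescence detection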
In short: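 HUVEC co-cultured with PBMC were dosed with chemical, and CD69 was measured by ELISA with fluorescence read-out 24 h later. Bidirectional curve fitting used DMSO as negative control and activity baseline.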

[7] = read-out: E-selectin (Homo sapiens) (UniProt P16581); experiment: BSK_SAg_Eselectin: BioMAP Diversity Plus: SAg Assay for Eselectin Biomarker Activity (AID 2283091); conditions: primary human HUVEC with PBMC; actives raise or lower the signal
In short: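 E-selectin ELISA readout at 24 h post-dosing in human umbilical vein endothelial cell/PBMC co-culture; gain or loss of signal fitted relative to DMSO baseline.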

[8] = read-out: Interleukin-8 (IL8), CXCL8 (gene 3576); experiment: BSK_SAg_IL8: BioMAP Diversity Plus: SAg Assay for Interleukin-8 (IL8) Biomarker Activity (AID 2283094); conditions: primary human HUVEC with PBMC; actives raise or lower the signal
In short: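 Primary human endothelial cells with PBMC, exposed 24 h; IL-8 determined by ELISA, analysed bidirectionally relative to DMSO.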

[9] = BSK_SAg_Proliferation: Cell Proliferation Assessment in the BioMAP Diversity Plus: SAg Assay (AID 2283095); conditions: primary human HUVEC with PBMC;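 further: relative cell number as total protein by SRB absorbance in sub-confluent culture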
In short: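 A human primary co-culture of umbilical vein endothelium and blood mononuclear cells receives compound; relative cell number is quantified at 96 h by SRB staining and 560 nm absorbance, with DMSO-referenced bidirectional curve fitting.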

[10] = BSK_SAg_SRB: Viability Assessment in the BioMAP Diversity Plus: SAg Assay (AID 2283096); conditions: primary human HUVEC with PBMC;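 further: cells read one day after compound addition; hits may be either gain or loss of signal compared with DMSO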
In short: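 Compounds were added to a human vascular co-culture of umbilical vein endothelium and PBMC. After 24 h, parallel cultures were fixed with 10% TCA, stained with 0.1% sulforhodamine B and read at 560 nm. Gain or loss of signal was fitted relative to DMSO.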

[11] = BSK_BT_PBMCCytotoxicity: PBMC Cytotoxicity Assessment in the BioMAP Diversity Plus: BT Assay (AID 2284225); conditions: primary human B cells with PBMC;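 further: PBMC viability measured by Alamar Blue dye reduction fluorescence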
In short: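 Primary human co-culture of B cells and PBMC, pre-dosed 1 h then activated with SEB and TSST-1. Cytotoxicity is taken from Alamar Blue dye reduction, added for 6 h at the end of a 90 h incubation.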

[12] = read-out: Interleukin 17A (IL17A), IL17A (gene 3605); experiment: BSK_BT_xIL17A: BioMAP Diversity Plus: BT Assay for Interleukin 17A (IL17A) Biomarker Activity (AID 2284229); conditions: primary human B cells with PBMC
In short: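 Luminex xMAP readout of secreted IL-17A; human B cell + PBMC co-culture; 24 h post-dose; positive-direction fit vs DMSO negative control.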

[13] = read-out: Collagen III, COL3A1 (gene 1281); experiment: BSK_MyoF_CollagenIII: BioMAP Diversity Plus: MyoF Assay for Collagen III Biomarker Activity (AID 2284239); conditions: primary human lung fibroblasts
In short: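 Lung fibroblast culture; 24 h compound exposure; collagen III by ELISA; gain-of-signal fit vs DMSO baseline.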

[14] = read-out: Interleukin 2 (IL2), IL2 (gene 3558); experiment: BSK_BT_xIL2: BioMAP Diversity Plus: BT Assay for Interleukin 2 (IL2) Biomarker Activity (AID 2284245); conditions: primary human B cells with PBMC
In short: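 Co-cultures of primary human B cells and PBMC are treated with chemical and sampled at 24 h. IL-2 secretion is quantified by Luminex xMAP, with DMSO-treated wells as baseline.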

[15] = read-out: Collagen IV, COL4A1 (gene 1282); experiment: BSK_MyoF_CollagenIV: BioMAP Diversity Plus: MyoF Assay for Collagen IV Biomarker Activity (AID 2284247); conditions: primary human lung fibroblasts
In short: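 Lung fibroblasts (human primary) treated with chemicals were assayed after 24 h for Collagen IV using an ELISA, with DMSO serving as negative control and baseline for a positive-direction fit.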

[16] = read-out: Plasminogen activator inhibitor-1 (PAI1), SERPINE1 (gene 5054); experiment: BSK_MyoF_PAI1: BioMAP Diversity Plus: MyoF Assay for Plasminogen activator inhibitor-1 (PAI1) Biomarker Activity (AID 2284256); conditions: primary human lung fibroblasts
In short: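 MyoF lung fibroblasts, human primary; compound 24 h; PAI-1 ELISA; positive-direction fit vs DMSO baseline; parallel SRB total-protein staining for cytotoxicity.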

[17] = read-out: Matrix Metallopeptidase 1 (MMP1), MMP1 (gene 4312); experiment: BSK_MyoF_MMP1: BioMAP Diversity Plus: MyoF Assay for Matrix Metallopeptidase 1 (MMP1) Biomarker Activity (AID 2284268); conditions: primary human lung fibroblasts
In short: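 Cells: human lung fibroblasts. Exposure: 24 h chemical dosing. Detection: ELISA for MMP1. Analysis: upward fitting against DMSO negative control.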

[18] = read-out: TIMP metallopeptidase inhibitor 1 (TIMP1), TIMP1 (gene 7076); experiment: BSK_MyoF_TIMP1: BioMAP Diversity Plus: MyoF Assay for TIMP metallopeptidase inhibitor 1 (TIMP1) Biomarker Activity (AID 2284269); conditions: primary human lung fibroblasts
In short: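 ELISA quantified TIMP-1 levels after 24 h dosing of primary human lung fibroblasts, with DMSO as baseline. Parallel SRB total protein staining (0.1% SRB after TCA fixation, 560 nm) flagged overt cytotoxicity.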

Measured: AC50

Sequence of E-selectin (Homo sapiens) (P16581 whole entry, looked up): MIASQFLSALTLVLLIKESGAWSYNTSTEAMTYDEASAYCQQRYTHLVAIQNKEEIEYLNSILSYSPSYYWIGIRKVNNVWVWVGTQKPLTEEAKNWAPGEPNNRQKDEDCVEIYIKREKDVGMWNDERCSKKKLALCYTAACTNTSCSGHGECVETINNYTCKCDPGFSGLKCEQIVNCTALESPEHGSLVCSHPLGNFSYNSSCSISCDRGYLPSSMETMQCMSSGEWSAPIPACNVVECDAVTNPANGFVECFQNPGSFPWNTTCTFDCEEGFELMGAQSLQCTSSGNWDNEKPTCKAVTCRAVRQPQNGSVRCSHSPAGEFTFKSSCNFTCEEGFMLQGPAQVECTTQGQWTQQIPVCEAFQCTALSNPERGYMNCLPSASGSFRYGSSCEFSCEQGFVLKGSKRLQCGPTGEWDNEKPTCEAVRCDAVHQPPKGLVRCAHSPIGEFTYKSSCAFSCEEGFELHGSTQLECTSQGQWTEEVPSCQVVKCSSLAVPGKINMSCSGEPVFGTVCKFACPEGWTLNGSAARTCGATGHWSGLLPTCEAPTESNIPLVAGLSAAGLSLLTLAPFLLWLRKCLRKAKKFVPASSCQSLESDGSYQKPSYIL

CC(C)CCCCCCCOC(=O)c1ccccc1C(=O)OCCCCCCCC(C)C
inactive: all assays above

CCC(C)c1cc([N+](=O)[O-])cc([N+](=O)[O-])c1OC(=O)C=C(C)C (centres undefined)
active: [1] 5.85 µM | [2] 9.2 µM | [3] 5.31 µM | [4] 33 µM | [6] 25 µM | CD40, CD40 (gene 958) 7.96 µM | CD69, CD69 (gene 969) 8.09 µM | [7] 8.28 µM | [9] 8.87 µM | [10] 15.3 µM | [11] 20 µM | [12] 14.4 µM | [13] 5.36 µM | [14] 30.9 µM | [15] 12.3 µM | [16] 11.6 µM | [18] 13.5 µM
inactive: [8] | [17]

CC(C)(C)C(O)C(Oc1ccc(-c2ccccc2)cc1)n1cncn1 (centres undefined)
active: [1] 30.6 µM | [3] 31.3 µM | [5] 29 µM | [13] 30.5 µM | [14] 20 µM | [15] 20 µM | [17] 30 µM | [18] 17.1 µM
inactive: all other assays above

CCc1cc(C)cc(CC)c1-c1c(OC(=O)C(C)(C)C)n2n(c1=O)CCOCC2
active: [1] 24.7 µM | [3] 3.97 µM
inactive: all other assays above

Nc1ccc(-c2ccc(N)c(N)c2)cc1N
active: CD69, CD69 (gene 969) 12.7 µM | [7] 11.7 µM
not listed: [1] | [3] | [4] | [6]
inactive: all other assays above

O=C1C(Cl)=C(Cl)C(=O)C(Cl)=C1Cl
active: [1] 6.64 µM | [3] 14.4 µM | [4] 29.1 µM | [5] 20 µM | [6] 20 µM | CD40, CD40 (gene 958) 25.3 µM | CD69, CD69 (gene 969) 27.3 µM | [7] 25.9 µM | [8] 28 µM | [9] 7.77 µM | [10] 30.9 µM | [11] 26.4 µM | [12] 20 µM | [13] 14.4 µM | [14] 29.3 µM | [15] 25 µM | [16] 29.9 µM | [18] 28 µM
inactive: [2] | [17]

CC(C)(C)C(=O)CCl
active: [1] 20 µM | [3] 4.45 µM | [4] 20 µM | CD69, CD69 (gene 969) 8.75 µM | [7] 20 µM | [9] 23.1 µM | [11] 12.9 µM | [16] 32.9 µM
not listed: [2]
inactive: all other assays above

O=C1C=CC(=O)C=C1
active: [1] 28.8 µM and 13.8 µM | [3] 10.9 µM and 20 µM | [6] 24.5 µM and 21.7 µM | CD40, CD40 (gene 958) 29 µM and 27.7 µM | CD69, CD69 (gene 969) 20 µM and 22.9 µM | [7] 30.7 µM and 25.2 µM | [9] 6.38 µM and 3.38 µM | [11] 17.3 µM and 27.7 µM | [12] 13.6 µM and 20 µM | [13] 32.2 µM and 20 µM | [14] 26.3 µM and 32 µM | [15] 34.4 µM | [16] 36.9 µM and 26.8 µM | [17] 5.76 µM | [18] 30.3 µM
inactive: [2] | [4] | [5] | [8] | [10] | [15] | [17] | [18]

O=S(=O)(c1ccccc1)c1ccccc1
inactive: all assays above

COCC(=O)N(c1c(C)cccc1C)N1CCOC1=O
inactive: all assays above

O=C(CCl)c1ccccc1
active: [1] 3.04 µM | [2] 11.2 µM | [3] 6.84 µM | [4] 10.5 µM | [5] 10.4 µM | [6] 21.3 µM | CD40, CD40 (gene 958) 5.77 µM | CD69, CD69 (gene 969) 6.19 µM | [7] 3.31 µM | [8] 5.88 µM | [9] 1.06 µM | [10] 14 µM
